Reference: the supplement of paper PMC9433436
± gives the standard deviation of the averaged measurements. In all, about 4,100 sequences were measured (“relative kcat/Km (krel) vs genomic leader AAAGAU”: median about 1.7, highest 2% from about 6.5 on). What follows is part of a selection rich in the highest values, with near analogues and random picks from the rest.

Biological target: T1, E. coli RNase P holoenzyme (M1 P RNA + rnpA protein) (UniProt P0A7Y8)
T1 sequence: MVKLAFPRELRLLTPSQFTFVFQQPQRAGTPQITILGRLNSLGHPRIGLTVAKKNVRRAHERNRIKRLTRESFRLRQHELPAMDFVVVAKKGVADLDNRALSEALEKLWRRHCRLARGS
Experiment: relative kcat/Km (krel) vs genomic leader AAAGAU (relative (reference leader = 1)); higher = faster RNase P cleavage
Method: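 HTS-Kin: a pool of ptRNA-Met (21C construct) with all 4096 combinations of 5' leader nucleotides N(-6) to N(-1) was processed in vitro by E. coli RNase P (P RNA + rnpA/C5 protein) under multiple-turnover conditions at 37 C, pH 8, 17.5 mM MgCl2. Residual substrate was Illumina-sequenced at several fractions reacted, and relative kcat/Km (krel) was computed by internal competition kinetics, calibrated to the genomic leader (AAAGAU = 1). The listed hexamer is the varied N(-6)..N(-1) leader (DNA letters), and it sits between a fixed 5' stem-loop flank (GCAUGCACGAAAGUGCGUGCUAUGAA) and the mature tRNA-Met starting GGCUACGUAGCUCAGUUGG. Two technical replicates are averaged.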

[1] = fraction of substrate reacted: ~9-10% (9.79% repeat 1, 9.1% repeat 2)
[2] = fraction of substrate reacted: ~13-16% (15.68% repeat 1, 13.17% repeat 2)
[3] = fraction of substrate reacted: ~26-29% (28.66% repeat 1, 26.4% repeat 2)

GAAGAT
relative kcat/Km [1]: 1.93 ± 1.7
relative kcat/Km [2]: 1.36 ± 0.085
relative kcat/Km [3]: 1.34 ± 0.35

TCCCAA
relative kcat/Km [1]: 4.73 ± 3.1
relative kcat/Km [2]: 4.63 ± 0.2
relative kcat/Km [3]: 6.94 ± 2.3

TGCGCA
relative kcat/Km [1]: 2 ± 0.91
relative kcat/Km [2]: 1.69 ± 0.53
relative kcat/Km [3]: 2.46 ± 0.77

AAATCT
relative kcat/Km [1]: 1.86 ± 0.61
relative kcat/Km [2]: 2.09 ± 0.095
relative kcat/Km [3]: 2.8 ± 0.68

ACCGAG
relative kcat/Km [1]: 2.58 ± 2.5
relative kcat/Km [2]: 0.833 ± 0.22
relative kcat/Km [3]: 2.44 ± 0.21

AGCTAA
relative kcat/Km [1]: 3.22 ± 1.8
relative kcat/Km [2]: 3.61 ± 1
relative kcat/Km [3]: 5.8 ± 3

TGCCAT
relative kcat/Km [1]: 2.8 ± 0.93
relative kcat/Km [2]: 2.89 ± 0.61
relative kcat/Km [3]: 4.45 ± 1.8

ACCTAA
relative kcat/Km [1]: 2.83 ± 0.76
relative kcat/Km [2]: 4.49 ± 0.31
relative kcat/Km [3]: 6.74 ± 2.3

CTCTCC
relative kcat/Km [1]: 3.04 ± 0.91
relative kcat/Km [2]: 4.91 ± 0.6
relative kcat/Km [3]: 6.17 ± 2.2

TGTTAG
relative kcat/Km [1]: 2.17 ± 1.1
relative kcat/Km [2]: 2.36 ± 0.065
relative kcat/Km [3]: 4.6 ± 1.1

TGTCGC
relative kcat/Km [1]: 1.87 ± 0.089
relative kcat/Km [2]: 2.92 ± 1.1
relative kcat/Km [3]: 5.09 ± 2.2

CCCTAT
relative kcat/Km [1]: 3.137 ± 0.006
relative kcat/Km [2]: 5.47 ± 1.1
relative kcat/Km [3]: 7.09 ± 3.1

GACGTA
relative kcat/Km [1]: 2.41 ± 1.4
relative kcat/Km [2]: 2.86 ± 0.42
relative kcat/Km [3]: 3.54 ± 1.3

CACAGC
relative kcat/Km [1]: 3.88 ± 1.2
relative kcat/Km [2]: 4.31 ± 1.1
relative kcat/Km [3]: 5.98 ± 2.7

GACGCC
relative kcat/Km [1]: 3.241 ± 0.028
relative kcat/Km [2]: 4.62 ± 1.3
relative kcat/Km [3]: 6.69 ± 2.6

GTATGG
relative kcat/Km [2]: 0.253 ± 0.21
relative kcat/Km [3]: 1.01 ± 0.7

GGGTAA
relative kcat/Km [1]: 1.51 ± 0.8
relative kcat/Km [2]: 1.31 ± 0.21
relative kcat/Km [3]: 1.46 ± 0.55

GTCGCC
relative kcat/Km [1]: 4.34 ± 1.4
relative kcat/Km [2]: 5.5 ± 0.42
relative kcat/Km [3]: 7.93 ± 3.1

CCCAAC
relative kcat/Km [1]: 2.26 ± 0.55
relative kcat/Km [2]: 2.15 ± 0.29
relative kcat/Km [3]: 3.75 ± 1.1

ACTTTG
relative kcat/Km [3]: 1.31 ± 0.45

AGCACG
relative kcat/Km [3]: 1.13 ± 0.11

GTCTTT
relative kcat/Km [1]: 4.65 ± 1.2
relative kcat/Km [2]: 5.87 ± 1.4
relative kcat/Km [3]: 8.44 ± 3.8

AACCGC
relative kcat/Km [1]: 3.24 ± 0.86
relative kcat/Km [2]: 3.02 ± 0.23
relative kcat/Km [3]: 4.02 ± 0.71

TCCAAA
relative kcat/Km [1]: 3.88 ± 1.2
relative kcat/Km [2]: 5.16 ± 0.76
relative kcat/Km [3]: 7.85 ± 2.9

TTCAAA
relative kcat/Km [1]: 4.87 ± 2.9
relative kcat/Km [2]: 6.52 ± 1.5
relative kcat/Km [3]: 9.38 ± 3.5

CAAAAC
relative kcat/Km [1]: 1.4 ± 0.17
relative kcat/Km [2]: 1.59 ± 0.4
relative kcat/Km [3]: 2.51 ± 0.41

TGCTAA
relative kcat/Km [1]: 2.19 ± 0.95
relative kcat/Km [2]: 2.88 ± 0.23
relative kcat/Km [3]: 3.74 ± 1.1

CATTAT
relative kcat/Km [1]: 4.62 ± 1.6
relative kcat/Km [2]: 6.32 ± 1.1
relative kcat/Km [3]: 8.59 ± 3.6

GCCTTT
relative kcat/Km [1]: 3.36 ± 1.7
relative kcat/Km [2]: 3.71 ± 0.066
relative kcat/Km [3]: 5.06 ± 1.7

AGTCAG
relative kcat/Km [1]: 2.12 ± 2
relative kcat/Km [2]: 1.91 ± 0.42
relative kcat/Km [3]: 3.69 ± 0.62

ATCAAA
relative kcat/Km [1]: 3.96 ± 1.9
relative kcat/Km [2]: 5.34 ± 0.78
relative kcat/Km [3]: 7.44 ± 3.2

GAAGGC
relative kcat/Km [1]: 1.24 ± 0.64

CTCTGC
relative kcat/Km [1]: 3.95 ± 0.21
relative kcat/Km [2]: 5.74 ± 1.6
relative kcat/Km [3]: 7.34 ± 3

CTCGCT
relative kcat/Km [1]: 1.9 ± 0.4
relative kcat/Km [2]: 2.61 ± 0.72
relative kcat/Km [3]: 3.67 ± 0.94

TCTTCA
relative kcat/Km [1]: 2.36 ± 1.3
relative kcat/Km [2]: 1.88 ± 0.27
relative kcat/Km [3]: 2.49 ± 0.68

GACGCA
relative kcat/Km [1]: 3.33 ± 1.3
relative kcat/Km [2]: 3.62 ± 0.97
relative kcat/Km [3]: 5.24 ± 1.8

GGCTAA
relative kcat/Km [1]: 2.12 ± 0.85
relative kcat/Km [2]: 2.32 ± 0.78
relative kcat/Km [3]: 3.19 ± 0.8

CCACTT
relative kcat/Km [1]: 1.71 ± 0.26
relative kcat/Km [2]: 0.873 ± 0.61
relative kcat/Km [3]: 1.91 ± 0.31

CGCATT
relative kcat/Km [1]: 2.39 ± 0.24
relative kcat/Km [2]: 2.95 ± 0.92
relative kcat/Km [3]: 4.66 ± 2

CTGGCG
relative kcat/Km [1]: 0.881 ± 0.58
relative kcat/Km [3]: 0.461 ± 0.2

ATCTAC
relative kcat/Km [1]: 4.97 ± 1.4
relative kcat/Km [2]: 6.58 ± 2
relative kcat/Km [3]: 9.08 ± 4.5

CTTGGA
relative kcat/Km [1]: 1.23 ± 1.1
relative kcat/Km [2]: 1.2 ± 0.45
relative kcat/Km [3]: 1.15 ± 0.8

CCGTAC
relative kcat/Km [1]: 3.58 ± 1
relative kcat/Km [2]: 4.22 ± 0.54
relative kcat/Km [3]: 5.69 ± 2.3

CCTCCC
relative kcat/Km [1]: 0.874 ± 0.5
relative kcat/Km [2]: 1.06 ± 0.17
relative kcat/Km [3]: 1.57 ± 0.17

AAGATG
relative kcat/Km [3]: 0.939 ± 0.44

CCCTAG
relative kcat/Km [1]: 3.11 ± 1.7
relative kcat/Km [2]: 2.55 ± 0.57
relative kcat/Km [3]: 4.45 ± 1.2

ATCCCG
relative kcat/Km [1]: 1.67 ± 1.4
relative kcat/Km [2]: 0.83 ± 0.4
relative kcat/Km [3]: 1.86 ± 0.023

CATTAG
relative kcat/Km [1]: 2.22 ± 1.2
relative kcat/Km [2]: 2.26 ± 0.59
relative kcat/Km [3]: 4.08 ± 1.1

CGGACG
relative kcat/Km [1]: 1.05 ± 1.1
relative kcat/Km [3]: 0.906 ± 0.41
